Drawing on PubChem BioAssay (NCATS), this text covers Potency for 22 molecules.

Results filed as inconclusive are left out. A call without a number means that no potency is given here. The source made the active and inactive calls. Calls follow the shape of the dose curve; as a rule, active = well fitted inhibition curve with a large enough effect; inconclusive = small, poorly fitted or top-dose-only effect; inactive = flat fitted curve, though single readings scatter.
Potency is read from the fitted curve at half-maximal effect.

The subject of the assay is CP203. In words: qHTS profiling for inhibitors of Plasmodium falciparum proliferation (AID 504749). Also: nearly all actives have a fitted effect of over 60% in size. As to conditions: P. falciparum in erythrocytes, SYBR Green DNA, 72 h; series mostly up to 28.7 µM. The source says: NIH National Institute of Allergy and Infectious Diseases [NIAID] NIH Chemical Genomics Center [NCGC] MLPCN Grant: None Assay Provider: Xinzhuan Su, NIAID NCGC Assay Overview: Plasmodium falciparum is a virulent malarial parasite that kills 1-2 million people worldwide each year. Transmitted by mosquitoes, the sporozoite form of the parasite enters the blood stream to infect hepatocytes, where they become merozoites that infect red blood cells (erythrocytes). Within erythrocytes, merozoites begin a […] cycle of growth and division, after which the parasite is released to infect new red blood cells. Gametocytes, which form within erythrocytes as well, circulate in the bloodstream and are ingested by the mosquito, thereby completing the life cycle. To profile malarial isolates for differential chemical responses and to identify inhibitors of malarial growth, an assay that measures P. falciparum growth and replication within erythrocytes was employed. This assay uses a DNA binding fluorescent dye (SYBR Green) to detect parasite DNA following cell lysis. Because mature erythrocytes lack DNA, only Plasmodium-derived DNA is detected.
NCGC Assay Protocol Summary: The SYBR Green viability assay was adapted from a method described previously (Plouffe et al., 2008). For screening 3 ul culture medium was dispensed into 1536 well black clear bottom plates (Aurora Biotechnologies) using a Multidrop Combi (Thermo Fisher Scientific Inc.), 23 nL compounds in DMSO were added by a pin tool (Kalypsys), and 5 ul of erythrocytes infected with P. falciparum (0.3% parasitemia, 2.5% hematocrit final concentration) were added. The plates were incubated at 37 C in a humidified incubator in 5% CO2 for 72 h, and 2 ul lysis buffer (20 mM Tris HCl, 10 mM EDTA, 0.16% saponin, 1.6% triton X, 10X SYBR Green I supplied as 10,000X […] by Invitrogen) was added to each well. The plates were mixed for 25 sec with gentle shaking and incubated overnight at room temperature in the dark. The following morning, fluorescence intensity at 485(14) nm excitation and 535(25) nm emission wavelengths was measured on an EnVision (Perkin Elmer) plate reader. Plate reads were normalized relative to the control inhibitor (0.29 uM artemisinin) and vehicle (DMSO) wells present on each plate and then corrected by an algorithm using vehicle-only control plates at the beginning and end of the compound plate stack.
For orientation: qHTS replaces the single test concentration by a dilution series.
As to `CC(C)NC(C)Cc1ccc(I)cc1` (configuration not stated), the Potency entry was “inactive”.
The same measure for `O=[N+]([O-])c1ccc([As](=O)(O)O)cc1`: 9.53 µM (active); for `Cc1ccc(Cl)c(O)c1`: “inactive”.
The same measure for `CC[N+]1(CCOC(=O)C(O)(c2ccccc2)c2ccccc2)CCCCC1`: “inactive”; for `COC(=O)[C@@H](N)CCCN=C(N)N[N+](=O)[O-]`: “inactive”; for `C#CC1(O)CCC2C3CCC4=CC(=O)CCC4(C)C3CCC21C` (configuration not stated): “inactive”.
The entry for `C=CCN1CC[C@]23CCCCC2[C@H]1Cc1ccc(O)cc13` (some centres not stated) is “inactive”; for `COC(=O)c1cncn1C(C)c1ccccc1` (configuration not stated) it is “inactive”; for `C1CCC(NC2CCCCC2)CC1` it is “inactive”.
On to `C[C@]12CCC(=O)C(O)=C1CC[C@@H]1[C@H]3CCC(=O)[C@@]3(C)CC[C@@H]12`, for which the Potency entry was “inactive”.
The entry for `CCCN1CCC[C@H](c2cccc(O)c2)C1` is “inactive”.
The same measure for `CCCCc1ccc(C(=O)O)nc1`: “inactive”; for `O=C(O)COc1ccccc1`: “inactive”.
For the molecule `Cc1cc(O)ccc1Cl`, the Potency entry is “inactive”.
For the molecule `CCCCCCCCCC(CC)c1ccc(S(=O)(=O)O)cc1` (configuration not stated), the Potency entry was “inactive”.
The entry for `CC(=O)OCC1=C(C(=O)O)N2C(=O)[C@@H](N)[C@@H]2SC1` is “inactive”; for `CC(=O)[O][Hg][c]1ccccc1` it is 13.5 µM (active).
The same measure for `NC1=NC(=O)N2CC12` (configuration not stated): “inactive”; for `O=C(O)C(Cl)Cl`: “inactive”.
The entry for `c1ccc(C2(c3ccccc3)CC2C2=NCCN2)cc1` (configuration not stated) is “inactive”.
For the molecule `NC(=O)CN1CC(O)CC1=O` (configuration not stated), the Potency entry was “inactive”.
For the molecule `CN1C2CCC1CC(OC(=O)c1cc(Cl)cc(Cl)c1)C2` (configuration not stated), the Potency result is “inactive”.
